Test results reported in PubChem BioAssay (NCATS).
Results filed as inconclusive are left out. Where a call stands in place of a potency, no number is given. The source made the active and inactive calls. Calls come from the whole dose curve; as a rule, active = well fitted inhibition curve with a large enough effect; inconclusive = small, poorly fitted or top-dose-only effect; inactive = no such curve, though single readings can be large or run the other way.

What was measured:
[1] = tested on: Zika virus NS2B-NS3 protease (unlinked complex); test: Primary screen GU Rhodamine qHTS for Zika virus inhibitors: Unlinked NS2B-NS3 protease assay (AID 1347159); note: nearly all actives have a fitted effect of over 60% in size
Outline: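 A qHTS format was used, with compound concentrations ranging up to 114 microM. Each compound was preincubated with 25 nM NS2B-NS3 protease, and the substrate was then added at 1.5 microM. Curves were fitted with a 4-parameter Hill model.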

[2] = tested on: Zika virus NS2B-NS3 protease (linked construct); test: Primary screen NINDS Rhodamine qHTS for Zika virus inhibitors (AID 1347160); note: nearly all actives have a fitted effect of over 55% in size
Outline: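 Kinetic fluorescence (Ex 480 nm, Em 540 nm) over 15 min with 1.5 microM Rhodamine110 peptide and 25 nM linked protease.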

SMILES | Potency [1] | Potency [2]
Fc1ccc2c(CCNCc3cccc(OCC(F)(F)C(F)F)c3)c[nH]c2c1 | inactive | inactive
O=C(Nc1ccccc1)N1CCC(Cc2cnc3ccccc3c2)CC1 | inactive | inactive
CCCOc1ccc(CCc2nc3cc(-c4c(C)noc4C)ccc3n2CCN2CCOCC2)cc1 | inactive | inactive
CC(C)C[C@@H]1NC(=O)[C@@H]2C[C@@]34C[C@@H]5[C@@]6(C)CCCC(C)(C)C6CC[C@@]5(C)N(c5ccccc53)[C@H]4N2C1=O (stereo partly specified) | inactive | inactive
CCOC(=O)N1CCC(CN(Cc2ccc(Cl)cc2)Cc2ccc([N+](=O)[O-])s2)C1 (stereo unspecified) | inactive | inactive
N#CC(CCCN1CCN(/N=C/c2cccnc2)CC1)(c1ccccc1)c1ccccc1 | inactive | inactive
O=C(NCCCNC(=O)c1ccc[nH]c1=O)c1cc(-c2ccccc2)on1 | inactive | inactive
CCNC(=O)N1CCCN(c2ccc(C(=O)NCCc3ccc(Cl)cc3Cl)cc2NC(=O)c2cccc(Cl)c2)CC1 | inactive | inactive
COc1ccc(CNCc2cccc3ccccc23)cc1 | inactive | inactive
Nc1nc(OCc2cc(Br)cs2)c2[nH]cnc2n1 | inactive | inactive
COc1cc2nc(N3CCN(C(=O)COc4c(OC)cccc4C(C)C)CC3)nc(N)c2cc1OC | inactive | inactive
Cc1c(C(=O)NCc2cccnc2)nn(-c2ccc(Cl)cc2Cl)c1-c1ccc(Cl)cc1 | inactive | inactive
C=CC(=O)Nc1cccc(Nc2nc(Nc3ccc(NC4CN(CCF)C4)cc3OC)ncc2C(F)(F)F)c1 | inactive | inactive
